Source: the supplement of paper PMC10849652
Of roughly 7,900 targets only a part is listed; those with a hit were picked by preference. About 0.6% of all pairs of compound and target were hits. A number with no mark means an inactive call.

How the values were obtained:
Assay in all cases: log2 fold change, soluble protein after heating vs DMSO (PISA); higher = thermal stabilisation; K562 cells, 10 uM, 30 min; active = over 0.2 and 3.5 SD of the protein, either way, in both replicates (recomputed)
bafetinib = compound: Cc1ccc(NC(=O)c2ccc(CN3CC[C@H](N(C)C)C3)c(C(F)(F)F)c2)cc1Nc1nccc(-c2cncnc2)n1 [bafetinib]
Outline: (§1)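 K562 cells (2×10^6 cells/mL) were treated with 10 μM compound for 30 min, and aliquots were heated for 3 min over 48°C-58°C. Pooled aliquots were extracted in PBS with 0.5% NP-40 at 4°C, and the supernatant after 21,000xg for 90 min was measured by TMTpro 16plex LC-MS/MS with channel sums equalised. Reported thermal stability, relative to control samples and from duplicates, is a log2 fold change.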

[1] = compound: Cc1cccc(CC(=O)N2CCc3c2ccc(-c2cn(C)c4ncnc(N)c24)c3F)n1
Outline: as §1

nilotinib = compound: Cc1cn(-c2cc(NC(=O)c3ccc(C)c(Nc4nccc(-c5cccnc5)n4)c3)cc(C(F)(F)F)c2)cn1 [nilotinib]
Outline: as §1

[2] = compound: Cc1nc(Nc2n[nH]c3c2CN(C(=O)N[C@H](CN(C)C)c2ccccc2)C3(C)C)c2sccc2n1
Outline: as §1

dasatinib = compound: Cc1nc(Nc2ncc(C(=O)Nc3c(C)cccc3Cl)s2)cc(N2CCN(CCO)CC2)n1 [dasatinib]
Outline: as §1

[3] = compound: Cc1ncc(-c2ccnc(Nc3ccc(S(C)(=O)=O)cc3)n2)n1C(C)C
Outline: as §1

[4] = compound: Cn1cc(-c2ccc3c(c2)CCN3C(=O)Cc2cccc(C(F)(F)F)c2)c2c(N)ncnc21
Outline: as §1

[5] = compound: Cn1cc(-c2ccc3nnc(C(F)(F)c4ccc5ncccc5c4)n3n2)cn1
Outline: as §1

tipifarnib = compound: Cn1cncc1[C@@](N)(c1ccc(Cl)cc1)c1ccc2c(c1)c(-c1cccc(Cl)c1)cc(=O)n2C [tipifarnib]
Outline: as §1

mubritinib = compound: FC(F)(F)c1ccc(/C=C/c2nc(COc3ccc(CCCCn4ccnn4)cc3)co2)cc1 [mubritinib]
Outline: as §1

UniProt P50748, sequence (P50748 whole entry, looked up): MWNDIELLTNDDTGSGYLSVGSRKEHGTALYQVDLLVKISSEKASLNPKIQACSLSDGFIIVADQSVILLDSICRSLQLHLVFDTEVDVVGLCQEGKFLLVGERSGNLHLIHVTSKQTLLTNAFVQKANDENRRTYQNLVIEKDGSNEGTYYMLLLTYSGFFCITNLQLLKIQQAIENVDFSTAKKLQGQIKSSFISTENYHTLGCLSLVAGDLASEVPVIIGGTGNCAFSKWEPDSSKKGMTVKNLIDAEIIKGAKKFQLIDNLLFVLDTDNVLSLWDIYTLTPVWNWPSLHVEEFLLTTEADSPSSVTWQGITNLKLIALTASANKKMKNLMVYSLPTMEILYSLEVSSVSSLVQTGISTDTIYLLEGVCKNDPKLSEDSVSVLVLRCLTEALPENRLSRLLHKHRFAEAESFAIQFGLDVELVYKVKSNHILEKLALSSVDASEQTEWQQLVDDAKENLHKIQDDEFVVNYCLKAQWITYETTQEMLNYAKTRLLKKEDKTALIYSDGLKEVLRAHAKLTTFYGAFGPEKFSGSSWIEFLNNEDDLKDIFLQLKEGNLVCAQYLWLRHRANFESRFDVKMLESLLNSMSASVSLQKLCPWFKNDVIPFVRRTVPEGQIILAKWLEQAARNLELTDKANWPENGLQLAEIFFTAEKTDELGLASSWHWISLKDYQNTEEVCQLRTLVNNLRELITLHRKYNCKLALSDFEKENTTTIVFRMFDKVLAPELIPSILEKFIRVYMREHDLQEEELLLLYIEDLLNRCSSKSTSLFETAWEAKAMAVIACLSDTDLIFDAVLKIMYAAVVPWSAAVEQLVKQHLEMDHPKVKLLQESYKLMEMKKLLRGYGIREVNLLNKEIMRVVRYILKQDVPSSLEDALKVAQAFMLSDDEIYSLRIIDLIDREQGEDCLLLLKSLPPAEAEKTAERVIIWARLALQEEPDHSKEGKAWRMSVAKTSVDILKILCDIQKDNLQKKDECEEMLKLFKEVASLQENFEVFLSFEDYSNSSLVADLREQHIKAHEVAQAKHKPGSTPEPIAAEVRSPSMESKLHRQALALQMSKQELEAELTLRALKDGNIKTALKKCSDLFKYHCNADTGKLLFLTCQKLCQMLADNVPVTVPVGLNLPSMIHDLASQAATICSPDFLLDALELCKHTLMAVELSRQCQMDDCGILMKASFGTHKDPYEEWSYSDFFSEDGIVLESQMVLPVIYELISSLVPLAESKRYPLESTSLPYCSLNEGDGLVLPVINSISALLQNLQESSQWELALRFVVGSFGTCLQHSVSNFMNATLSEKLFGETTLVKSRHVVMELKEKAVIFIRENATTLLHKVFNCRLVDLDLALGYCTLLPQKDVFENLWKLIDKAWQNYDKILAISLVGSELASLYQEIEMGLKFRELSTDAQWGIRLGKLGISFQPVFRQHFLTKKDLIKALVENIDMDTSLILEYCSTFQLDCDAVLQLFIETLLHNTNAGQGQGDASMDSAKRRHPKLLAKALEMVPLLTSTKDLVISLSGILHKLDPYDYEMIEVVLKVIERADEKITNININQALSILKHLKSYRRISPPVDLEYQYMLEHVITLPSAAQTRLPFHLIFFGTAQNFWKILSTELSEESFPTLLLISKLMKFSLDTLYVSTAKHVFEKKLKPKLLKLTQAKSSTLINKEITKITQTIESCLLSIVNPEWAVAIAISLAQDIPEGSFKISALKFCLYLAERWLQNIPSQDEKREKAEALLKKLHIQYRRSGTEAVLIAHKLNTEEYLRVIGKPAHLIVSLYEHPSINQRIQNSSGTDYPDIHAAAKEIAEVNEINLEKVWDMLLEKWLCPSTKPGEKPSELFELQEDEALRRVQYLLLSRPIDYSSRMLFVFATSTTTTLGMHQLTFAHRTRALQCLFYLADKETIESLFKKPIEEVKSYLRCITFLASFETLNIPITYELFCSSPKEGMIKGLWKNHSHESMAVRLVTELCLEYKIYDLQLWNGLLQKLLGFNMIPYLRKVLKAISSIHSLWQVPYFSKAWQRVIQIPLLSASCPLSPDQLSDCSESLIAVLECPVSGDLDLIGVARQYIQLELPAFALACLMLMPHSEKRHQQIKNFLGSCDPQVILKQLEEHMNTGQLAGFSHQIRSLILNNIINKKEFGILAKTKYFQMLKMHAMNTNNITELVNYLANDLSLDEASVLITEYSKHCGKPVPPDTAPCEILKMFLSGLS
UniProt Q9H6V9, sequence (Q9H6V9 whole entry, looked up): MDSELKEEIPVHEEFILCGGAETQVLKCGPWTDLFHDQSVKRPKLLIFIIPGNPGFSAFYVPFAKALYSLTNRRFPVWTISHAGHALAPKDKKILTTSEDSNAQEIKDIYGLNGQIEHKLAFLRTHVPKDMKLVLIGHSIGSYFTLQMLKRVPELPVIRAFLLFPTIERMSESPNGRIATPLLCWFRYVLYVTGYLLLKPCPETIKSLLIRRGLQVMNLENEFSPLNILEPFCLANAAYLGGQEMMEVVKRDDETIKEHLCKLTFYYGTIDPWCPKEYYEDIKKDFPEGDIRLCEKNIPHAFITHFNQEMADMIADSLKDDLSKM
UniProt Q9UIQ6, sequence (Q9UIQ6 whole entry, looked up): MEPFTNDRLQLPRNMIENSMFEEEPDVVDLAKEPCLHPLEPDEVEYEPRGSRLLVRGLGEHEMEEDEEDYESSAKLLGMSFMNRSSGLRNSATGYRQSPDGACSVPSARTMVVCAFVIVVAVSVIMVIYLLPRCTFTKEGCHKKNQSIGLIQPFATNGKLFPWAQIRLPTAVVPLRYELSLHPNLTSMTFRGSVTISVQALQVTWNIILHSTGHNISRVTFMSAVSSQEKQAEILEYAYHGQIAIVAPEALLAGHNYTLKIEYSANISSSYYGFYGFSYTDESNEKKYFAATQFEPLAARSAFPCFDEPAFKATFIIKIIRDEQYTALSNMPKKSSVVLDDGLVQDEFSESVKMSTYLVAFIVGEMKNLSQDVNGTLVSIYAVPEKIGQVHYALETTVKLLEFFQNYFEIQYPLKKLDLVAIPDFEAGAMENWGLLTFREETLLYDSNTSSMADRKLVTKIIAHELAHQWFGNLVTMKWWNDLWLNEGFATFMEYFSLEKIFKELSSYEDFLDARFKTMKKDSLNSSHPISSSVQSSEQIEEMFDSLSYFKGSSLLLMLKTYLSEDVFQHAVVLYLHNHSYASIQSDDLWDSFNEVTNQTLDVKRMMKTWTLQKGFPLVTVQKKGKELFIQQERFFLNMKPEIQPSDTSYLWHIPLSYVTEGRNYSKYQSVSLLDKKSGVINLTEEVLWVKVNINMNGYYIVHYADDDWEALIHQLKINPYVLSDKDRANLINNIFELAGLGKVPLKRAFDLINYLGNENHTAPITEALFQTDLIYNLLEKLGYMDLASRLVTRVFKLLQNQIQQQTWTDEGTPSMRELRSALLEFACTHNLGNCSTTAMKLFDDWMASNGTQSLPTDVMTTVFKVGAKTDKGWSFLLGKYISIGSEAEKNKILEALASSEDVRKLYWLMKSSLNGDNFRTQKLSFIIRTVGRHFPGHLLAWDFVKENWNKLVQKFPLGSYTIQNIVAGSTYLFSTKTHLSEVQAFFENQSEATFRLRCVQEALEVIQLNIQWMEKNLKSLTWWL
UniProt O14880, sequence (O14880 whole entry, looked up): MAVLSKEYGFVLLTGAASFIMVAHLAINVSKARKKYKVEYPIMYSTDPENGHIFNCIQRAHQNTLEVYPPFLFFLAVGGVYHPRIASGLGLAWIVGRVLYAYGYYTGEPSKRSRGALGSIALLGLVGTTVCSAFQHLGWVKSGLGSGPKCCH
UniProt Q03252, sequence (Q03252 whole entry, looked up): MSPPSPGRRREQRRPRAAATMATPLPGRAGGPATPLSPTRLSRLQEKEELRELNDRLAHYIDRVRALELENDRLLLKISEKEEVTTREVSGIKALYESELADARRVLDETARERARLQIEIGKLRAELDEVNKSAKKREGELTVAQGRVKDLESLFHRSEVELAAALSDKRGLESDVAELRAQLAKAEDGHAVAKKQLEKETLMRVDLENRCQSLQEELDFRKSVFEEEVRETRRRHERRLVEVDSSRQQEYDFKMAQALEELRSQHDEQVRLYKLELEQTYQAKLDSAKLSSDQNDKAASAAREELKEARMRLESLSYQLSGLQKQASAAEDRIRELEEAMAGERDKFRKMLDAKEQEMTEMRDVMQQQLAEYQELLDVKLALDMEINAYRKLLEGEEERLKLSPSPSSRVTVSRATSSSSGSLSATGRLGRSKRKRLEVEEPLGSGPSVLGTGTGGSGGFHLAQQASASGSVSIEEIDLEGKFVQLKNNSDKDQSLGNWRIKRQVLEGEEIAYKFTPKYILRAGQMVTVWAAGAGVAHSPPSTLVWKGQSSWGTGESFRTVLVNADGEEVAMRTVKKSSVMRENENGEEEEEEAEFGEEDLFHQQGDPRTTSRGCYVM
UniProt Q8N108, sequence (Q8N108 whole entry, looked up): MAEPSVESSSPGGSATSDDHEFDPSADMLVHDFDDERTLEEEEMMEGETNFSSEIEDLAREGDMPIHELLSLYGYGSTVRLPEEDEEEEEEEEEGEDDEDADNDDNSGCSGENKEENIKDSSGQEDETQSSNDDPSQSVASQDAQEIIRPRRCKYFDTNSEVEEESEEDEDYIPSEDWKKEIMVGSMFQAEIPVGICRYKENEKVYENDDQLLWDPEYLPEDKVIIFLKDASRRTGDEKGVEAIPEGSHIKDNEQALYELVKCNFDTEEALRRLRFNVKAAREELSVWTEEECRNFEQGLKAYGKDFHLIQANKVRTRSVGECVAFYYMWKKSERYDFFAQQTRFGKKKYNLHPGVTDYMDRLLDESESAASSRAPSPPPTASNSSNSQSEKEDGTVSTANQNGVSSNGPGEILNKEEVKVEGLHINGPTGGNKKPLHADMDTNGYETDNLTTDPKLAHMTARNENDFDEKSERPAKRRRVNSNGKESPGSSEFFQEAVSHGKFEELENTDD
UniProt P33947, sequence (P33947 whole entry, looked up): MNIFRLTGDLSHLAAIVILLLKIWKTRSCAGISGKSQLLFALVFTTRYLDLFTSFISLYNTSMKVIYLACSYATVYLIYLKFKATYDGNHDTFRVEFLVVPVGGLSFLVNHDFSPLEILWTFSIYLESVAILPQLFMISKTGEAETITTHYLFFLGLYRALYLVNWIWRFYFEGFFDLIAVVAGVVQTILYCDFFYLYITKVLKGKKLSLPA

Target | log2 fold change (bafetinib) | log2 fold change [1] | log2 fold change (nilotinib) | log2 fold change [2] | log2 fold change (dasatinib) | log2 fold change [3] | log2 fold change [4] | log2 fold change [5] | log2 fold change (tipifarnib) | log2 fold change (mubritinib)
LMBRD2 (UniProt Q68DH5) | -0.142 | -0.006 | -0.048 | 0.041 | 0.019 | -0.028 | -0.03 | 0.043 | 0.189 | -0.007
LMNB2 (UniProt Q03252) | -0.067 | -0.078 | 0.022 | -0.077 | 0.101 | -0.158 | 0.015 | -0.007 | 0.166 | -0.043
MAPKAPK5 (UniProt Q8IW41) | 0.123 | -0.014 | 0.057 | -0.035 | -0.031 | 0.052 | -0.065 | -0.074 | -0.083 | 0.075
MAGEC2 (UniProt Q9UBF1) | -0.024 | -0.065 | -0.02 | 0.021 | 0.059 | 0 | -0.056 | -0.07 | -0.02 | -0.015
KDELR2 (UniProt P33947) | -0.088 | 0.072 | -0.069 | 0.035 | 0.097 | -0.082 | 0.194 | 0.264 | 0.125 | -0.049
KSR1 (UniProt Q8IVT5) | 0.035 | -0.052 | -0.052 | -0.303 | -0.228 | -0.021 | 0.003 | -0.129 | -0.086 | -0.233
MGST3 (UniProt O14880) | -0.085 | -0.002 | 0.01 | 0.012 | 0.069 | -0.056 | 0.004 | -0.026 | 0.019 | -0.094
LIAS (UniProt O43766) | -0.034 | -0.079 | 0.038 | 0.003 | 0.028 | -0.059 | -0.017 | 0.059 | 0.098 | 0.002
LRBA, A0A494BZW2 | -0.041 | 0.044 | 0.019 | -0.016 | -0.144 | 0.053 | -0.076 | 0.123 | -0.26 | -0.03
LMF2 (UniProt Q9BU23) | -0.068 | 0.024 | 0.047 | -0.014 | 0.033 | 0.026 | 0.021 | 0.022 | 0.019 | 0.052
MAP2K1 (UniProt Q02750) | -0.026 | -0.039 | -0.015 | -0.052 | -0.063 | 0.008 | 0.023 | 0.021 | -0.024 | 0.015
MEAK7 (UniProt Q6P9B6) | -0.094 | 0.042 | 0.024 | -0.036 | -0.078 | 0.025 | 0.02 | -0.03 | -0.022 | 0.052
MAP3K4 isoform 2 (UniProt Q9Y6R4) | -0.059 | -0.095 | 0.008 | 0.221 (active) | 0.534 (active) | 0.027 | -0.031 | 0.021 | -0.032 | 0.016
LARP1 (UniProt Q6PKG0) | 0.049 | 0.024 | -0.063 | -0.014 | 0.014 | -0.028 | -0.067 | -0.043 | 0.047 | -0.011
IK (UniProt Q13123) | 0.013 | -0.01 | -0.062 | -0.067 | -0.025 | 0.037 | -0.007 | -0.109 | 0.003 | -0.067
IRF3 (UniProt Q14653) | 0.033 | 0.023 | 0.066 | -0.191 | -0.1 | -0.04 | 0.106 | 0.005 | -0.023 | 0.039
LYPLA2 (UniProt O95372) | 0.139 | 0.007 | 0.13 | -0.042 | 0 | -0.026 | 0.175 | 0.298 | -0.054 | 0.013
MAP3K7 (UniProt O43318) | 0.029 | 0.085 | -0.105 | -0.028 | -0.038 | 0.059 | -0.095 | -0.026 | -0.064 | 0.046
KPNA6 (UniProt O60684) | -0.071 | 0.078 | -0.054 | -0.038 | -0.067 | 0.003 | -0.098 | -0.015 | -0.033 | -0.067
MFN2 (UniProt O95140) | -0.106 | 0.068 | -0.002 | -0.022 | -0.024 | -0.01 | -0.004 | 0.018 | -0.004 | 0.019
MAPK14 isoform 2 (UniProt Q16539) | 1.73 (active) | -0.038 | 1.67 (active) | 0.176 | 1.37 (active) | 0.037 | -0.071 | -0.02 | -0.049 | 0
LNPEP (UniProt Q9UIQ6) | -0.056 | -0.007 | 0.017 | 0.026 | 0.033 | -0.024 | 0.014 | -0.007 | 0.008 | 0.035
KIF11 (UniProt P52732) | 0.043 | 0.044 | -0.057 | -0.031 | -0.075 | 0.088 | -0.06 | -0.002 | -0.078 | -0.025
LMNB1 (UniProt P20700) | -0.089 | -0.004 | 0.037 | -0.11 | 0.092 | -0.117 | -0.059 | -0.074 | 0.105 | -0.069
KNTC1 (UniProt P50748) | -0.013 | 0.043 | -0.064 | -0.026 | -0.047 | 0.042 | -0.073 | 0 | -0.108 | 0.004
LTN1 isoform 3 (UniProt O94822) | -0.036 | 0.039 | -0.079 | -0.031 | -0.122 | -0.052 | -0.09 | -0.042 | -0.151 | -0.009
LDAH isoform 2 (UniProt Q9H6V9) | -0.188 | -0.027 | 0.175 | -0.122 | -0.215 | -0.035 | 0.082 | -0.025 | 0.076 | 0.094
LRRFIP1 (UniProt Q32MZ4) | -0.034 | -0.043 | 0.008 | 0.002 | 0.038 | -0.016 | 0.024 | 0.013 | 0.016 | 0.035
MIER1 isoform 12 (UniProt Q8N108) | -0.016 | 0.031 | 0.012 | -0.083 | -0.028 | -0.061 | 0.056 | -0.041 | -0.004 | 0.052
KDM5D isoform 3 (UniProt Q9BY66) | 0.208 | -0.049 | 0.089 | -0.054 | -0.289 | -0.047 | -0.026 | 0.058 | -0.044 | 0.203
